Screening data deposited in PubChem by National Center for Advancing Translational Sciences (NCATS).
GLS inh = blocks human kidney-isoform glutaminase activity. O94925. GLS enzymatic activity, qHTS titration. Potency, µM (top dose mostly 45.5 µM), inactives show at the highest dose activity change, negative = inhibition, actives largely listed as inhibitors. actives 0.21% (n = 410,000). AID 624170; note: potency is the fitted concentration of half-maximal effect
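hKGA; 45 mM KH2PO4 pH 8.2 + 0.02% Tween-20; cpd via pin tool; 1 mM Gln soln; GluOx/HRP/Amplex Red; RT 30 min; fluor. t0 & final.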
VDR inh = blocks the human vitamin D receptor | Potency, µM, without a hit: max response, negative = inhibition, actives largely listed as inhibitors | AID 504847 | VDR-SRC2-3 peptide fluorescence polarization, 2 h | P11473 | actives 0.93% (n = 400,000); note: potency is the fitted concentration of half-maximal effect
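Reagent solutions, kept cold and dark, are dispensed first; compounds are then pinned in at 23 nl, plates briefly spun, and incubated 2 h at ambient temperature. Inhibition of VDR–SRC2-3 peptide binding is read by fluorescence polarization.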
PLK1 PBD inh = PLK1 (human) polo-box domain binding inhibition; Plk1 PBD binding of FITC phosphopeptide, fluorescence polarization; Potency, µM, for inactives: max response, negative = inhibition, usual class: inhibitors; actives 2.8% (n = 360,000); AID 720504; note: potency is the fitted concentration of half-maximal effect; series mostly up to about 57 µM; nearly all actives have a fitted effect of over 65% in size
Target sequence (P53350 whole entry, looked up, the tested form may be a part): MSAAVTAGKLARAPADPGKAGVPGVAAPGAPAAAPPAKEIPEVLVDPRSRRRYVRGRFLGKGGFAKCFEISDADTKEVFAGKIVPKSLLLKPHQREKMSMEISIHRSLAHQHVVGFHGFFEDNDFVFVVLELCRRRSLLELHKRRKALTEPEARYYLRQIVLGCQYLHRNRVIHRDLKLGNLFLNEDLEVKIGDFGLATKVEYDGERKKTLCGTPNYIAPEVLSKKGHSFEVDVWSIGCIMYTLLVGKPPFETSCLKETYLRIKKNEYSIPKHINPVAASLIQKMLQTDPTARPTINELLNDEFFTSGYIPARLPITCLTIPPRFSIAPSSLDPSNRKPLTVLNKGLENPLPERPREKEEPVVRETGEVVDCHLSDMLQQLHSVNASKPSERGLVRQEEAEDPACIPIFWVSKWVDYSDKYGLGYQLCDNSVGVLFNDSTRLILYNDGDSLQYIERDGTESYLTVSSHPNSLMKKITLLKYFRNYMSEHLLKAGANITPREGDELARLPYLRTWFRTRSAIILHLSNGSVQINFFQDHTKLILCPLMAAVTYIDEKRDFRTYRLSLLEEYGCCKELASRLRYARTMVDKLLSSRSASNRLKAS
KAT2A inh = blocks human GCN5L2 histone acetyltransferase | GCN5L2 HAT assay, ThioGlo1 CoA-SH fluorescence | Q92830 | Potency, µM (highest dose often 58.9 µM), for the others: at the highest dose activity change, negative = inhibition, hits mostly inhibitors | AID 504327 | actives 0.21% (n = 390,000); note: potency is the fitted concentration of half-maximal effect
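Enzyme at 20nM final was mixed with library compounds for 15 min at room temperature. Peptide H3(1-25) at 75uM, acetyl-CoA at 70uM and ThioGlo1 at 50uM were then added. Plates were read immediately and after 20 min (Ex340nm/Em540nm).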
PI4K2A inh = inhibitors of human PI4K2A; Q9BTU6; purified PI4K2A, ADP-Glo luminescence, 1 h; active compounds read low; activity change, negative = inhibition, % at 76.9 µM; actives 0.13% (n = 420,000); AID 1346378; in the data active = activity change below about -50%; inconclusive = mostly about -30% to -49%;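 note: -100% = wells without enzyme as full effect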
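ADP-Glo luminescence measured ADP generated by PI4K2A enzyme (4 ug/mL before mixing) with 1.2 mM PI substrate (pre-mix) and 300 microM ATP (pre-mix). Tris pH7.5 buffer with MgCl2, Triton X-100; 1 h reaction at ambient temperature.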
* marks the source's active call; other numbers are inactive results; i = inactive; ? = inconclusive; · = no result given; ! = not confirmed by another sample; [ ] = dose if it differs, or a comment. Rows were chosen to be rich in hits. Some 3.1% of all compounds tested hit in one or more screens of this group. Unless noted, calls come from the whole dose curve; as a rule, active = well fitted curve in the direction sought with a large enough effect; inconclusive = small, poorly fitted or top-dose-only effect, or another doubt; inactive = no such curve, though single readings can be large; an effect the other way counts as inactive or inconclusive. Unless noted, % is set by controls: 0 for no effect and ±100 for the full control effect.

SMILES | GLS inh | VDR inh | PLK1 PBD inh | KAT2A inh | PI4K2A inh
O=C1NC(=O)N(CCc2ccc(F)cc2)C(=O)/C1=C\C=C\c1ccccc1 | 79% | ? | ? | -1% | -6
O=C1NC(=O)C(=Cc2ccco2)C(=O)N1 | 11µM* | 4% | 4.7µM* | · | -25
NC(N)=NN=C(/C=C/c1ccc([N+](=O)[O-])o1)/C=C/c1ccc([N+](=O)[O-])o1 | -4% | ? | · | -19% | -20
CN1C(=O)C(=Cc2cn(CC(=O)N3CCCC3)c3ccccc23)C(=O)N(C)C1=O | -7% | -2% | 27µM* | -1% | -4
CC(=O)C1CCC2C3CCC4=CC(=O)CC[C@@]4(C)C3CC[C@]12C (some centres undefined) | · | 45µM* | · | 2% | ·
CC(=O)C1CCOC1=O (centres undefined) | · | · | · | · | 3
CCCCC/C=C\C/C=C\C/C=C\C/C=C\CCCC(=O)NCCc1ccc(O)c(O)c1 | · | 40µM*! | · | 18µM* | ·
COc1cc(OC)c(/C=C2/C(=O)Nc3ccccc32)c(OC)c1 | · | 35% | · | -15% | -1
CN(C)CCc1c[nH]c2cccc(OP(=O)(O)O)c12 | 12%[99.4 µM] | · | · | · | i
c1ccc(N2CCC3(CCNCC3)CC2)nc1 | · | ? | · | -9% | ·
CCCCC[C@@H](/C=C/C=C\CCCCCCCCCC(=O)O)OO | · | -12% | · | · | ·
O=C1NC(=O)N(c2ccc3c(c2)OCO3)C(=O)/C1=C/c1cccs1 | 19% | 79µM* | 2.1µM* | -2% | -9
CN(C)S(=O)(=O)c1cc(NC(=O)COC(=O)Cc2ccccc2)ccc1Cl | 27% | ? | 30µM* | 1% | -8
O=C1NC(=O)N(c2ccccc2)C(=O)/C1=C/C=C/c1ccco1 | 28% | 20µM* | 2.4µM* | 26% | -27
CCCCn1c(O)c(C(CC)=NCc2ccc3c(c2)OCO3)c(=O)[nH]c1=O | -2% | -9% | -5% | -13% | -3
O=C1NC(=O)C(=Cc2ccc(-c3ccc(F)cc3O)o2)C(=O)N1 | 11% | 28µM* | 1.2µM* | 3% | ?
CCCCC/C=C\C/C=C\C/C=C\C/C=C\CCCC(=O)NCC(=O)O | -2%[4 µM] | 40µM*! | · | 6.3µM* | -26
CCn1ccnc1CN1CCCC(C(=O)c2cccc(C(F)(F)F)c2)C1 (centres undefined) | -2% | -1% | -15% | 0% | 8
CCC(C)C(=O)OC1C[C@@]2(C)C(c3ccoc3)OC(=O)CC23OC2(C)OC34C(OC(=O)C(C)C)[C@]3(O)C(OC(=O)C5(C)OC5C)[C@]5(C)CC3(O)[C@](C)(C5CC(=O)OC)C14O2 (some centres undefined) | · | -3% | · | -20% | ·
CCOc1cc(-c2ccc(N)c(OCC)c2)ccc1N | ? | -30% | 3.4µM* | -4% | 1
O=C1NC(=O)N(Cc2ccc(F)cc2)C(=O)/C1=C\c1ccoc1 | ? | -1% | 2.7µM* | ? | -14
COC[C@@H](NC(C)=O)C(=O)NCc1ccccc1 | · | · | · | · | 2
N#Cc1cn(C2OC(CO)C(O)C2O)c2ncnc(N)c12 (centres undefined) | -10% | -9% | 1% | · | -51*
CN1C(=O)/C(=C/C=C/c2ccco2)C(=O)NC1=S | · | ? | ? | ? | -16
COc1ccc(OC)c(-n2c(O)c(/C=C3\C=Nc4ccccc43)c(=O)[nH]c2=O)c1 | -7% | -24% | 9.5µM* | 0% | -9
SMILES | GLS inh | VDR inh | PLK1 PBD inh | KAT2A inh | PI4K2A inh
O=C(c1cccc(C(F)(F)F)c1)C1CCCN(Cc2ncc[nH]2)C1 (centres undefined) | -13% | 8% | -6% | 0.16µM* | 6
CCOc1ccc(-c2nc3ccc(-c4nc5ccc(N6CCN(C)CC6)cc5[nH]4)cc3[nH]2)cc1 | · | 112% | · | 11µM* | ·
CCC1OC(=O)CC(O)C(C)[C@@H](O[C@@H]2OC(C)[C@H](O[C@@H]3C[C@@](C)(O)C(O)C(C)O3)C(N(C)C)C2O)[C@H](CC=O)CC(C)C(=O)/C=C/C(C)=C/[C@@H]1COC1OC(C)C(O)C(OC)[C@@H]1OC (some centres undefined) | -1% | -3% | · | 11% | ·
COC(=O)C(C#N)C(c1cccnc1)c1c(C)[nH][nH]c1=O (centres undefined) | ? | -2% | ? | -4% | -1
C[C@H]1CC[C@@]2(NC1)O[C@@H]1C[C@H]3[C@@H]4CC[C@@H]5C[C@@H](O)CC[C@@]5(C)[C@@H]4CC[C@]3(C)[C@@H]1[C@@H]2C | · | 0% | · | 9%[21.4 µM] | ·
CO[C@H]1[C@@H](O)CC(OC2[C@@H](O)CC(OC3[C@@H](O)C[C@H](OC4CC[C@@]5(C)C(CCC6C5CC(O)[C@]5(C)[C@H](C7=CC(=O)OC7)CCC65O)C4)O[C@@H]3C)O[C@@H]2C)O[C@@H]1C (some centres undefined) | 3% | -2% | · | 2% | ·
CC(=O)C(O)C(c1ccccc1)c1c(O)c2ccccc2oc1=O (centres undefined) | · | 4% | · | -18% | ·
Cc1nc2c(=O)n(C)c(=O)nc-2n(C)n1 | -7% | ? | -14% | -6% | -55*
CCCCC/C=C\C/C=C\C/C=C\C/C=C\CCCC(=O)NCCCC(=O)O | · | 28µM* | · | 14µM* | ·
COC(=O)/C=C/C(=O)N[C@@H]1CC[C@@]2(O)[C@H]3Cc4ccc(O)c5c4[C@@]2(CCN3CC2CC2)[C@H]1O5 | · | 1% | · | 6% | ·
O=c1[nH]c2ccccc2n1C1CCNCC1 | · | · | · | · | -1
CCN1C[C@]2(COC(=O)c3ccccc3N3C(=O)CC(C)C3=O)CC[C@H](OC)[C@@]34C5C[C@@H]6[C@@H](OC)C[C@@](O)(C5[C@H]6OC)[C@](O)([C@@H](OC)C23)[C@@H]14 (some centres undefined) | · | 2% | · | -13% | ·
COc1ccc(NC(=O)N2CCC3(CC2)OCCO3)cc1 | 41% | -22% | 27µM* | 1% | 0
CCCCN1C(=O)/C(=C/c2ccc(N3CCCCCC3)cc2)C(=O)NC1=S | · | · | · | 33% | ·
CCOc1cc(/C=C2\C(=O)NC(=O)N(CCc3ccc(F)cc3)C2=O)ccc1O | -8% | ? | 1.7µM* | -16% | ?
